High-throughput results: PubChem BioAssay, several laboratories
Most compounds without a hit are left out; they make up all but 2.8% or so of the library.
PAX8 inh HTS: inhibitors of PAX8-driven TPO luciferase reporter, primary screen, RMG-I cells, single concentration; SteadyGlo, 24 h; inhibition, % at 12.6 µM; 1.2% of 360,000 active;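 active = mean replicate inhibition at least 60% with every replicate also reaching 60%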;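 note: luciferase light reporting Pax8 driven TPO promoter activity; plate controls were median of neutral control wells for no effect and mitoxantrone controls for full effect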
Peg3 prom inh: Peg3 promoter-driven luciferase inhibitors, primary screen, cell-based, HeLa, luciferase luminescence. HeLa PEG-Prom luciferase reporter, overnight. inhibition, % at 20 µM. 1.7% of 360,000 active. AID 588405, 2011;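 active = inhibition of at least 50% at 20 µM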
HIF-2a block: HIF-2a reporter inhibitors, primary screen, luminescence, 786-0 RCC cells | AID 624352, 2012 | 0.72% of 360,000 active | 786-0 RCC cells HIF-2a reporter, luciferase luminescence, overnight | inhibition, % at 18.8 µM;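 active = inhibition of the luminescence signal of 40% or more relative to plate controls, in a single-dose primary screen at 18.75 µM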
TRPM1 prom inh: inhibitors of MITF-dependent TRPM1 promoter reporter, primary screen, cell-based, SK-MEL-5, single point, luciferase; inhibition, % at 12.5 µM; 0.83% of 330,000 active; SK-MEL-5 TRPM1 promoter luciferase, 24 h;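 active = mean inhibition across replicates of 60% or more, whatever share of single replicates reaches that level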
LMP1 NFkB inh: EBV LMP1-driven NF-kappaB luciferase reporter inhibitors, primary screen, cell-based, luminescence, single point | LMP1-induced NF-kappaB luciferase reporter cells | 0.69% of 350,000 active | inhibition, % at 12.5 µM | AID 504558, 2011; in the data active = inhibition above about 41%;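 note: 0% = neutral control wells and 100% = reference inhibitor control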
Shn3 3UTR inh: reduction of Shn3 3'UTR firefly luciferase signal, primary screen, Schnurri-3 inhibitor project, cell-based, Clone20 osteoblasts, set 2; Clone20 osteoblast Shn3 3'UTR firefly luciferase, 24 h; inhibition, % at 12.5 µM; 0.52% of 360,000 active;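 active = mean inhibition of at least 75% with every replicate also reaching 75%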;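 note: 0% = median of neutral control wells and 100% = pilot-screen positive control compound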
Numbers without * were called inactive; i = inactive; x = no result shown; ! = not confirmed by another sample.

SMILES	PAX8 inh HTS	Peg3 prom inh	HIF-2a block	TRPM1 prom inh	LMP1 NFkB inh	Shn3 3UTR inh
COc1cc2ccccc2cc1C(=O)N(CCN(C)C)c1nc2ccc(C)cc2s1	27	0	-12	-12	2	0
COc1cc(OC)cc(-c2oc(=O)c3cc(OC)c(OC)cc3c2C(F)(F)F)c1	3	18	1	70*	-4	-1
Cc1ccc(S(=O)(=O)N(C)C[C@@H]2Oc3c(NC(=O)c4ccc(-c5nccs5)cc4)cccc3C(=O)N([C@@H](C)CO)C[C@@H]2C)cc1	95*	x	x	x	x	x
CNC(=O)c1ccc(Oc2ccc(C(=O)NC)cc2)cc1	x	0	-10	7	-4	3
CCC(COC)Oc1cc(NCc2ccccc2)c2ncn(C(C)C)c2c1 (centres undefined)	70*	0	12	6	9	21
COc1cccc(N2CCN(C(=S)Nc3ccccc3)CC2)c1	15	110*	7	-3	7	16
O=C(NCc1ccccn1)C1CCCN(S(=O)(=O)c2cc(Cl)ccc2Cl)C1 (centres undefined)	x	99*	10	98*	-40	78
C[C@H](CO)N1C[C@H](C)[C@@H](CN(C)C(=O)c2ccncc2)OCCCC[C@H](C)Oc2ccc(NC(=O)C3CCCCC3)cc2C1=O	5	x	x	x	x	x
CCC(=O)N[C@@H]1C=C[C@H](CC(=O)OC)O[C@@H]1CO	2	x	x	x	x	x
O=C(Nc1nnc(CC2=CCCCC2)s1)c1cccs1	-143	-137	-154	-34	-14	-52
Cc1ccc2nc(N(CCCN(C)C)C(=O)c3cc(-c4cccs4)nc4ccccc34)sc2c1	-11	107*	-1	44	2	-3
O=C(COC(=O)c1nc(Cl)c(Cl)c(Cl)c1Cl)c1ccc[nH]1	23	51*	-15	21	-12	10
COc1ccc(C2=Nn3c(nnc3-c3ccccc3F)SC2)cc1OCC1CC1	50	53*	6	18	16	15
CCc1c(C)nc2ncnn2c1NCCc1ccccc1	6	-18	-24	15	20	60
Oc1ccc(-c2nc3c4c(ncn3n2)-c2ccccc2CC42CCCC2)cc1	x	111*	20	12	-8	9
CCS(=O)(=O)c1ccc(OC)c(N=Nc2ccc(O)c3ncccc23)c1	50	-2	16	12	-7	40
Cc1ccc2nc(-c3ccncc3)c(Nc3ccccc3)n2c1	65*	-2	8	2	-31	12
N=c1c2c(ncn1Cc1ccco1)Oc1ccc3ccccc3c1C2c1ccccc1 (centres undefined)	47	57*	13	20	-1	31
CCOC(=O)NC1CCc2cc(OC)c(OC)c(OC)c2-c2ccc(SC)c(=O)cc21 (centres undefined)	83*	-29	20	33	0	-3
CCN(CC)C(=O)[C@H]1C[C@H](CC(=O)NCc2cccc(C(F)(F)F)c2)C(=O)N2CCc3c([nH]c4ccc(Cl)cc34)[C@]12C	76*	48	-18	21	-2	5
COc1ccccc1C(=O)Nc1ccc2c(c1)OC[C@@H](C)N(C)C[C@H](C)[C@H](OC)CN(C)C2=O	8	x	x	x	x	x
Cc1ccc(NC(C(=O)c2ccccc2)c2ccccc2)cc1 (centres undefined)	80*	-46	-85	-19	26	-3
C[C@@H]1CN([C@@H](C)CO)C(=O)c2cc(C#C[C@@H](C)O)cnc2O[C@@H]1CN(C)C(=O)Nc1ccc(C(F)(F)F)cc1	-1	x	x	x	x	x
O=C(Nc1ccccn1)c1onc2c1CCCC2	x	32	37	7	41*	39
C[C@H]1CN([C@@H](C)CO)C(=O)c2c(c3ccccc3n2C)-c2ccccc2CO[C@H]1CN(C)S(=O)(=O)c1ccc(C(F)(F)F)cc1	85*	x	x	x	x	x
SMILES	PAX8 inh HTS	Peg3 prom inh	HIF-2a block	TRPM1 prom inh	LMP1 NFkB inh	Shn3 3UTR inh
Cc1ccccc1-c1ccc(C2[C@@H]3CN(C(=O)Nc4cccc(F)c4)C[C@H]2N3)cc1 (some centres undefined)	85*!	x	x	x	x	x
COc1cc(/C=N/Nc2nnc3c(n2)[nH]c2ccccc23)ccc1O	80*	-9	0	5	1	-16
C[C@@H]1CN([C@H](C)CO)C(=O)c2cc(NC(=O)Nc3ccc(C(F)(F)F)cc3)ccc2O[C@@H](C)CCCCO[C@H]1CN(C)S(=O)(=O)c1ccc(Cl)cc1	88*	x	x	x	x	x
O=C1Nc2ccccc2C1Cc1ccccc1 (centres undefined)	-4	3	3	3	1	12
Cc1ccc(S(=O)(=O)N[C@@H]2CC[C@H](CC(=O)NCCc3ccncc3)O[C@@H]2CO)cc1	-9	x	x	x	x	x
CCn1cc([N+](=O)[O-])c(C(=O)Nc2ccn(Cc3ccccc3F)n2)n1	x	-1	8	13	-2	9
COc1ccccc1N1C(=O)C2CC(C)=C(C)CC2C1=O (centres undefined)	x	7	9	-6	0	-2
Nc1ncnc(Sc2ccccc2)c1[N+](=O)[O-]	-27	21	6	-6	24	9
CN(C)CCCN(C(=O)c1cc(-c2cccs2)nc2ccccc12)c1nc2c(F)cccc2s1	7	71*	8	53	-1	4
COc1ccc(C(=O)NN(C)c2nc(-c3ccccc3)nnc2C(F)(F)F)cc1	x	18	15	1	0	18
CO[C@H]1CN(C)C(=O)c2ccc(NC(=O)C3CC3)cc2OC[C@@H](C)N(Cc2cccc(F)c2)C[C@H]1C	13	x	x	x	x	x
COC(=O)c1cc(S(=O)(=O)Nc2cccc(OC)c2)cn1C	3	52*	9	12	-13	1
Cc1noc(C)c1NC(=O)Nc1ccc2c(c1)CC(=O)N([C@H](C)CO)C[C@@H](C)[C@@H](CN(C)C(=O)NC(C)C)O2	-6	x	x	x	x	x
CO[C@H]1CN(C)C(=O)c2ccc(NC(=O)Cc3ccccc3)cc2OC[C@@H](C)N(C(=O)c2ccccc2F)C[C@@H]1C	3	x	x	x	x	x
Cc1ccc(S(=O)(=O)Nc2ccc3c(c2)C(=O)N([C@H](C)CO)C[C@@H](C)[C@H](CN(C)S(=O)(=O)c2ccccc2)OCCCC[C@H](C)O3)cc1	80*	x	x	x	x	x
Cc1ccccc1NC1=CC(=O)CC(C)(C)C1	x	13	12	-4	2	-21
COCC#Cc1ccc2c(c1)O[C@H](CN(C)C(=O)c1ccccc1F)[C@@H](C)CN([C@H](C)CO)S2(=O)=O	-2	x	x	x	x	x
CCN(CC)S(=O)(=O)c1cc(NC(=O)CSc2nnc(N)s2)ccc1C	2	7	6	4	0	-1
CC1C/C(=N\NC(=O)c2ccc(NS(=O)(=O)c3ccc(Br)cc3)cc2)CC(C)(C)C1 (centres undefined)	86*	0	2	-13	-4	-22
